Measured values taken from PubChem BioAssay (EPA / NIEHS).
The source made the active and inactive calls. Rule for the calls: active = hit-call score of the fitted dose curve at least 0.9, where 1 is the maximum; inactive = score below 0.9.

What follows are compounds tested against Paired box protein Pax-6 (Homo sapiens) (UniProt P26367) (assay: ATG_Pax6_CIS: Attagene CIS-FACTORIAL HepG2 Assay for human Paired Box 6 (PAX6) (AID 2282956)). Settings: HepG2 CIS-FACTORIAL PAX6 reporter transcription, RNA readout; actives raise or lower the signal.
Paired box protein Pax-6 (Homo sapiens), sequence (P26367 whole entry, looked up): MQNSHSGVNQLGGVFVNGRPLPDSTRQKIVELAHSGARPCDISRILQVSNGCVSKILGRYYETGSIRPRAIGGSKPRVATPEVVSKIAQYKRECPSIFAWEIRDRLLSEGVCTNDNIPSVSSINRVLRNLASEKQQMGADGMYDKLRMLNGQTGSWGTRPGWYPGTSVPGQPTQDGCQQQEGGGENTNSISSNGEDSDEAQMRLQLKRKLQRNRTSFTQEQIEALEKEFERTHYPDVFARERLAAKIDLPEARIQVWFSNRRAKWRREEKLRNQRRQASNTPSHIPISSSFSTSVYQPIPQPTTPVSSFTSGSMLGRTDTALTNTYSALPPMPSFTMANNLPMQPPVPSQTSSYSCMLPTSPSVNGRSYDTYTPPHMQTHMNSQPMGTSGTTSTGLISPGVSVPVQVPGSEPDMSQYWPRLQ
Protocol: ATG_CIS is a cell-based, multiplexed-readout assay that uses HepG2, a human liver cell line, with measurements taken at 24 hours after chemical dosing in a 24-well plate.ATG_Pax6_CIS is one of 52 assay component(s) measured or calculated from the ATG_CIS assay. It is designed to make measurements of mRNA induction, a form of inducible reporter, as detected with fluorescence intensity signals by Reverse transcription polymerase chain reaction (RT-PCR) and Capillary electrophoresis technology.Data from the assay component ATG_Pax6_CIS was analyzed into 1 assay endpoint. This assay endpoint, ATG_Pax6_CIS, was analyzed with bidirectional fitting relative to DMSO as the negative control and baseline of activity. Using a type of inducible reporter, measures of mRNA for gain or loss-of-signal activity can be used to understand the reporter gene at the transcription factor-level as they relate to the gene PAX6. Furthermore, this assay endpoint can be referred to as a primary readout, because this assay has produced multiple assay endpoints where this one serves a reporter gene function. To generalize the intended target to other relatable targets, this assay endpoint is annotated to the dna binding intended target family, where the subfamily is paired box protein.
Human liver HepG2 cells are transiently transfected with multiple reporter transcription units (MRTUs) in 6-well plates using FuGene 6 reagent (Roche; 3 ml FuGene/1 mg DNA). The MRTU constructs are regulated by a cis-regulating element (promoter). […] A major difference between the CIS and TRANS system is that in CIS activities of endogenous TFs are measured, whereas the TRANS assay evaluates changes in activities of exogenous, chimeric NR-Gal4 proteins. […] At the end of 24 hour incubation, total RNA was isolated using TriZol reagent (Invitrogen). The isolated RNA is then reverse-transcribed using oligo(dT) primer and Mo-MLV reverse transcriptase (Invitrogen) with DNAse I (Ambion) treatment for 30 min. The one-tenth of the produced cDNA was amplified by PCR using Taq DNA polymerase (Invitrogen) and two reporter sequence-specific primers. The PCR products were fluorescently labeled by primer extension with 6-arboxyfluorescein (6-FAM) 5'-labeled reporter sequence-specific primer (2 min at 95 C, 20 s at 68 C and 10 min at 72 C) and these products were digested with 5U of HpaI (New England Biolabs) for 2h at 37 C. The fragments were purified using Qiaquick PCR columns (Qiagen), analyzed on an ABI 3130xL genetic analyzer (Applied Biosystems) with peak positions identified by using a set of X-rhodamine (ROX)-labeled MapMarker1000 molecular weight standards (BioVentures). The raw capillary electrophoresis data was processed using Attagraph software (Attagene).
For `CC(=O)Nc1nnc(S(N)(=O)=O)s1`, the outcome was “inactive”. For `C=CC=CC=CCCCCC`, the outcome was “inactive”. For `N=c1ccn2c(n1)O[C@H]1[C@H](O)[C@@H](CO)O[C@H]12`, the outcome was “inactive”. In the case of `OC1CCCCCCCCCCC1`, the outcome is reported as “inactive”. For `O=CC1CC1`, the outcome was “inactive”. In the case of `CC(=O)Oc1ccc(C(C)=O)cc1`, the outcome is reported as “inactive”. `CC(CC=O)c1ccccc1` (stereo not given) was tested, and the outcome was “inactive”. With `C=CC(=O)OCCOC1C2CCC1C1CC=CC12` (stereo not given) the outcome was “inactive”. For `CCCCCCCCCCC=CC#N`, the outcome was “inactive”. For `CC1(C)[C@H]2CC[C@]1(C)C(=O)C2`, the outcome was “inactive”. For `O=C(O)CC(C(=O)O)C(CC(=O)O)C(=O)O` (stereo not given), the outcome was “inactive”. `CC(=O)CC(N)=O` was tested, and the outcome was “inactive”. For `O=C1c2cccc(O)c2C(=O)c2c(O)cc(CO)cc21`, the outcome was “inactive”. `O=C1C=CC(=O)O1` was tested, and the outcome was “inactive”. `C=C1[C@H]2CC[C@@H]3[C@H]2C(C)(C)CCC[C@]13C` was tested, and the outcome was “inactive”. For `c1c[nH]cn1`, the outcome was “inactive”. For `c1ccc2c(c1)ccc1cc3c(ccc4ccccc43)cc12`, the outcome was “inactive”. `O=c1c2ccccc2oc2ccccc12` was tested, and the outcome was “inactive”. In the case of `COC(=O)/C=C/C(C)=C\C=C\C(C)=C\C=C\C=C(C)\C=C\C=C(C)\C=C\C(=O)O`, the outcome is reported as “inactive”. With `Cc1cc(C)c(C(=O)O)c(C)c1` the outcome was “inactive”. With `N#[N+]c1ccc2c(S(=O)(=O)[O-])cccc2c1O` the outcome was “inactive”. For `CC(C)(C)c1ccc(-c2ccc(C(C)(C)C)cc2)cc1`, the outcome was “inactive”. In the case of `O=C(c1ccccc1)c1ccc(O)c(O)c1O`, the outcome is reported as “inactive”. With `CCCCCCCCCCOS(=O)(=O)O` the outcome was “inactive”. For `CCCCCCCC(C)=O`, the outcome was “inactive”. For `C(=CC=Nc1ccccc1)C=CNc1ccccc1`, the outcome was “inactive”. With `CC1(C)O[C@@H]2C[C@H]3[C@@H]4C[C@H](F)C5=CC(=O)CC[C@]5(C)[C@H]4[C@@H](O)C[C@]3(C)[C@]2(C(=O)CO)O1` the outcome was “inactive”. `C[Si](C)(CCCN)O[Si](C)(C)CCCN` was tested, and the outcome was “inactive”. With `O=C(O)CCCCCCCCCC(=O)O` the outcome was “inactive”. In the case of `CC/C=C\C/C=C\C/C=C\CCCCCCCC(=O)O`, the AC50 is reported as 100 µM (active). In the case of `O=C(C(Cl)Cl)N1CCOC12CCCCC2`, the AC50 is reported as 13.1 µM (active). `CC(C)=CCC/C(C)=C\C#N` was tested, and the outcome was “inactive”. In the case of `CC(C)(Oc1ccc(C2CC2(Cl)Cl)cc1)C(=O)O` (stereo not given), the outcome is reported as “inactive”. `OC1OCCOC1O` (stereo not given) was tested, and the outcome was “inactive”. For `CC(C)(C)C(=O)CCc1ccc(Cl)cc1`, the outcome was “inactive”. With `C1CN(SSN2CCOCC2)CCO1` the outcome was “inactive”. `CC(C)=CCCC(C)C=O` (stereo not given) was tested, and the outcome was “inactive”. In the case of `Nc1ncn([C@@H]2O[C@H](CO)[C@@H](O)[C@H]2O)c(=O)n1`, the outcome is reported as “inactive”. For `COc1ccc2nc(N)sc2c1`, the outcome was “inactive”. For `C=CC(C)(C)C`, the outcome was “inactive”.
